This is an account of results in PubChem BioAssay (NCATS).

Structures are written as SMILES. Results filed as inconclusive are left out. Where a call stands in place of a potency, no number is given. A number with no mark means an inactive call. Calls of active or inactive are those of the source. Calls follow the shape of the dose curve; as a rule, active = well fitted cell-killing curve with a large enough effect; inconclusive = small, poorly fitted or top-dose-only effect, or effect the other way; inactive = flat fitted curve, though single readings scatter.
Potency is read from the fitted curve at half-maximal effect.

In one test the test system is Es-2. Briefly: Primary qHTS to identify gynecologic anti-cancer compounds using libraries of approved drugs and bioactive compounds (AID 1345084). Also: nearly all actives have a fitted effect of over 55% in size. As to conditions: Gynecologic cancer cell panel viability, ATPlite luminescence, 48 h; series mostly up to 57.5 µM. In short, it runs like this: (§1)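 Five-concentration response, 48 h; readout is ATP-driven luciferase luminescence.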
(In general: Quantitative high-throughput screening tests each substance at several concentrations.)
For the molecule `CC(=O)O[C@@H]1[C@H](O[C@@H]2OC[C@](O)(CO)[C@H]2O)[C@@H](O[C@@H]2O[C@@H](C)[C@H](O)[C@@H](O)[C@H]2O)[C@H](OC(=O)[C@]23CCC(C)(C)C[C@H]2C2=CCC4[C@@]5(C)C[C@H](O)[C@H](O[C@@H]6O[C@H](C(=O)O)[C@@H](O)[C@H](O)[C@H]6O)[C@@](C)(C(=O)O)C5CC[C@@]4(C)[C@]2(C)CC3)O[C@@H]1C` (stereo not given in full), the activity change, negative = cytotoxicity is 1.8% [at 11.6 µM].

`CNC(=O)c1ccc(Nc2ncc(C(F)(F)F)c(NCc3nccnc3N(C)S(C)(=O)=O)n2)cc1`: the Potency was 17.8 µM (active).

Consider `Cc1nnc(C(C)C)n1C1CC2CCC(C1)N2CCC(NC(=O)C1CCC(F)(F)CC1)c1ccccc1` (stereo not given), for which the Potency entry was “inactive”.

Consider `CN1CCC(c2c[nH]c3ccc(NC(=O)c4ccc(F)cc4)cc23)CC1`, for which the Potency entry is “inactive”.

In the case of `NCc1ccc(OCCCc2sc(-c3ccc4c(c3)/C(=N/Nc3nc5ccccc5s3)CCC4)nc2C(=O)O)cc1`, the Potency entry is “inactive”.

For the molecule `C=C1CCC2C(C)(C)CC(=O)CC2(C)C1CCC(C)CCOC(C)=O` (stereo not given), the Potency entry is “inactive”.

For the molecule `O=C(Nc1cccnn1)N1CCC(=Cc2cccc(Oc3ccc(C(F)(F)F)cn3)c2)CC1`, the Potency result is “inactive”.

For the molecule `CN(NC(=O)CC(=O)NN(C)C(=S)c1ccccc1)C(=S)c1ccccc1`, the Potency entry was “inactive”.

On to `CCC(=O)O[C@]1(C(=O)CCl)[C@@H](C)C[C@H]2[C@@H]3C[C@H](F)C4=CC(=O)C=C[C@]4(C)[C@@]3(F)[C@@H](O)C[C@@]21C`, for which the Potency result is “inactive”.

On to `Nc1c(Br)cc(Br)cc1CNC1CCC(O)CC1` (stereo not given), for which the Potency entry was “inactive”.

On to `C=CCc1ccc(O[C@@H]2O[C@H](CO)[C@@H](O)[C@H](O)[C@H]2O)c(OC)c1`, for which the Potency entry is “inactive”.

Regarding `CN(C)C/C=C/C(=O)Nc1ccc(C(=O)Nc2cccc(Nc3ncc(Cl)c(-c4c[nH]c5ccccc45)n3)c2)cc1`, the Potency is 1.78 µM (active).

On to `CC(=O)c1cnc2ccc(-c3cc(Cl)c(O)c(Cl)c3)nc2c1NC1CCC(CN(C)C)CC1` (stereo not given), for which the Potency is 0.891 µM (active).

Turning to `COc1cc(N2CCC(N(C)C)CC2)ccc1Nc1ncc(Cl)c(Nc2ccccc2P(C)(C)=O)n1`, the Potency was 11.2 µM (active).

In the case of `CC1=CC(=O)C[C@H]2[C@@H]1CC[C@@H](C)[C@]21CO[C@H](c2ccoc2)C1=O`, the Potency result is “inactive”.

As for `NS(=O)(=O)OC[C@@H]1C[C@@H](n2ccc3c(N[C@H]4CCc5ccccc54)ncnc32)C[C@@H]1O`, the Potency is 3.16 µM (active).

For the molecule `CC(C)C1(O[C@@H]2O[C@H](CO)[C@@H](O)[C@H](O)[C@H]2O)CC=C(CO)CC1` (stereo not given in full), the Potency entry was “inactive”.

For the molecule `Cc1cc(C)c(S(=O)(=O)N(Cc2ccc(-c3cccc(S(C)(=O)=O)c3)cc2)Cc2ccc(C(F)(F)F)o2)c(C)c1`, the Potency entry is “inactive”.

On to `CCc1nc(C(N)=O)c(Nc2ccc(N3CCC(N4CCN(C)CC4)CC3)c(OC)c2)nc1NC1CCOCC1`, for which the Potency result is “inactive”.

A further test concerns HeLa. The test is described as above. The note with it: Gynecologic cancer cell panel viability, ATPlite luminescence, 48 h; series mostly up to 57.5 µM. In short, it runs like this:
as §1
On the technique in general: Cellular ATP, detected with luciferase, serves as a proxy for viable cell number.
In the case of `CC(=O)O[C@@H]1[C@H](O[C@@H]2OC[C@](O)(CO)[C@H]2O)[C@@H](O[C@@H]2O[C@@H](C)[C@H](O)[C@@H](O)[C@H]2O)[C@H](OC(=O)[C@]23CCC(C)(C)C[C@H]2C2=CCC4[C@@]5(C)C[C@H](O)[C@H](O[C@@H]6O[C@H](C(=O)O)[C@@H](O)[C@H](O)[C@H]6O)[C@@](C)(C(=O)O)C5CC[C@@]4(C)[C@]2(C)CC3)O[C@@H]1C` (stereo not given in full), the activity change, negative = cytotoxicity was 0.991% [at 11.6 µM].

Turning to `CNC(=O)c1ccc(Nc2ncc(C(F)(F)F)c(NCc3nccnc3N(C)S(C)(=O)=O)n2)cc1`, the Potency is 10 µM (active).

On to `Nc1ccn([C@@H]2C(F)=C(CO)[C@@H](O)[C@H]2O)c(=O)n1`, for which the Potency result was “inactive”.

Consider `Cc1nnc(C(C)C)n1C1CC2CCC(C1)N2CCC(NC(=O)C1CCC(F)(F)CC1)c1ccccc1` (stereo not given), for which the Potency result was “inactive”.

For the molecule `COC1CCCC/C(C)=C/C2C=C(C)C(C)C3C(CC(C)C)NC(=O)C23C(=O)C1` (stereo not given), the Potency result was “inactive”.

`CN1CCC(c2c[nH]c3ccc(NC(=O)c4ccc(F)cc4)cc23)CC1`: the Potency entry was “inactive”.

In the case of `O=C(O)C[C@H](O)C[C@H](O)/C=C/c1c(C2CC2)nc2ccccc2c1-c1ccc(F)cc1`, the Potency is 8.91 µM (active).

Take `C=C1CCC2C(C)(C)CC(=O)CC2(C)C1CCC(C)CCOC(C)=O` (stereo not given): the Potency entry is “inactive”.

With `O=C(Nc1cccnn1)N1CCC(=Cc2cccc(Oc3ccc(C(F)(F)F)cn3)c2)CC1`, the Potency entry is “inactive”.

For the molecule `CN(NC(=O)CC(=O)NN(C)C(=S)c1ccccc1)C(=S)c1ccccc1`, the Potency result was “inactive”.

As to `CCC(=O)O[C@]1(C(=O)CCl)[C@@H](C)C[C@H]2[C@@H]3C[C@H](F)C4=CC(=O)C=C[C@]4(C)[C@@]3(F)[C@@H](O)C[C@@]21C`, the Potency result is “inactive”.

As to `Nc1c(Br)cc(Br)cc1CNC1CCC(O)CC1` (stereo not given), the Potency result is “inactive”.

With `C=CCc1ccc(O[C@@H]2O[C@H](CO)[C@@H](O)[C@H](O)[C@H]2O)c(OC)c1`, the Potency entry was “inactive”.

As to `CN(C)C/C=C/C(=O)Nc1ccc(C(=O)Nc2cccc(Nc3ncc(Cl)c(-c4c[nH]c5ccccc45)n3)c2)cc1`, the Potency is 0.891 µM (active).

With `COc1cc(N2CCC(N(C)C)CC2)ccc1Nc1ncc(Cl)c(Nc2ccccc2P(C)(C)=O)n1`, the Potency was 3.16 µM (active).

Consider `Cc1nc2c(-c3cnc(N)nc3)nc(N3CCOCC3)nc2n1C(C)C`, for which the Potency was 1.58 µM (active).

On to `CC1=CC(=O)C[C@H]2[C@@H]1CC[C@@H](C)[C@]21CO[C@H](c2ccoc2)C1=O`, for which the Potency entry is “inactive”.

As to `NS(=O)(=O)OC[C@@H]1C[C@@H](n2ccc3c(N[C@H]4CCc5ccccc54)ncnc32)C[C@@H]1O`, the Potency result is “inactive”.

Turning to `CC(C)C1(O[C@@H]2O[C@H](CO)[C@@H](O)[C@H](O)[C@H]2O)CC=C(CO)CC1` (stereo not given in full), the Potency result is “inactive”.

In the case of `Cc1cc(C)c(S(=O)(=O)N(Cc2ccc(-c3cccc(S(C)(=O)=O)c3)cc2)Cc2ccc(C(F)(F)F)o2)c(C)c1`, the Potency result was “inactive”.

`CCc1nc(C(N)=O)c(Nc2ccc(N3CCC(N4CCN(C)CC4)CC3)c(OC)c2)nc1NC1CCOCC1`: the Potency was 3.55 µM (active).
